Assay [1] concerns the target rat Neonicotinoid receptor (NNR), Chrna7 (gene 25302) (UniProt Q05941). Kind of assay: NVS_LGIC_rNNR_BungSens: NovaScreen (NVS) Ligand-Gated Ion Channel Assay for rat Neonicotinoid receptor (NNR) (AID 2283315). The method, boiled down:
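Rat cortical membrane preparation incubated 2.5 h with tritiated or iodinated radioligand and test chemical. Bound radioactivity was filtered and counted by scintillation, and displacement was analysed against DMSO.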

In assay [2] the test system is NCBI gene 24521. Kind of assay: NVS_IC_rKATPCh: NovaScreen (NVS) Ion Channel Assay for rat Potassium Channel, ATP-Sensitive (KATPCh) (AID 2283319). The method, boiled down: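 Primary duplicate screen at 25 uM, then singleton concentration series to 50 uM maximum, in a rat cortex membrane radioligand displacement assay. Binding measured by filtration and scintillation 2 h post-dose; DMSO baseline.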

Inconclusive results are not listed. The source made the active and inactive calls. Rule for the calls: active = hit-call score of the fitted dose curve at least 0.9, where 1 is the maximum; inconclusive = response in the unintended direction; inactive = score below 0.9.

Chain of rat Neonicotinoid receptor (NNR), Chrna7 (gene 25302) (Q05941 whole entry, looked up): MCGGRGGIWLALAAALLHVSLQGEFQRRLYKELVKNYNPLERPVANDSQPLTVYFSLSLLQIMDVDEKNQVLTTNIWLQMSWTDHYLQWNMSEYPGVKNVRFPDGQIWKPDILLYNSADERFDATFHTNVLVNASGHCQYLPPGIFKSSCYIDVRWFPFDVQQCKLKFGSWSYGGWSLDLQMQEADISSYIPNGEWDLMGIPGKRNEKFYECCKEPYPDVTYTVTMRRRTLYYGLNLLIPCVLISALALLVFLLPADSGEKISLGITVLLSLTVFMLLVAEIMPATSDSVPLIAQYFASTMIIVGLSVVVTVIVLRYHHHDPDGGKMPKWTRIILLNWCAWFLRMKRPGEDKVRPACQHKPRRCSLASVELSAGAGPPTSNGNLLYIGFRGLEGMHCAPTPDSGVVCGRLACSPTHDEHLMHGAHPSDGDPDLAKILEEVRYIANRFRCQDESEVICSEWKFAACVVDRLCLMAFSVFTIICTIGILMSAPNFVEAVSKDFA

As to `O=C(O)c1cccnc1`, the molecule was classed as inactive in assay [1].

As to `CCCC[C@H]1CN(CC2CCOCC2)C(=O)OC12CCN(C1(C)CCN(C(=O)c3c(C)ncnc3C)CC1)CC2`, in assay [1], the AC50 – broadly, the concentration giving half of the maximal activity seen – is 4.46 µM (active).

Regarding `CCOCCOCCO`, the molecule was classed as inactive in assay [2].

Regarding `Cc1cc(Cc2ccc(N)c(C)c2)ccc1N`, the molecule was classed as inactive in assay [2].
